An excerpt weighted towards active compounds, which were near 4.1% of everything screened.
TIM10 inh: inhibits growth of TIM10 yeast strain; S. cerevisiae TIM10 strain growth, BacTiter-Glo luminescence, 24 h; inhibition, % at 10 µM; 1.4% of 330,000 active; AID 463195;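 active = inhibition of 40% or more at the single tested concentration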;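 also: wild-type TIM10 isogenic control strain grown at permissive 25 °C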
tim23-1 inh: growth inhibitors of tim23-1 mutant yeast | S. cerevisiae tim23-1 growth, BacTiter-Glo luminescence, 24 h | inhibition, % at 20 µM | 1.3% of 330,000 active | AID 463212;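 active = growth inhibition of the mutant yeast at or above 50%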;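 also: temperature-sensitive mutant grown at 25 °C; plate controls were DMSO-treated mutant yeast for no effect and medium wells lacking yeast for full effect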
NLRP3 yeast inh: blocks the NALP3 inflammasome reconstituted in yeast | Yeast reconstituted NLRP3/ASC/caspase-1, beta-gal luminescence, 24 h | inhibition, % at 10 µM | 0.39% of 330,000 active;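 active = inhibition of 50% or more; inactive = inhibition below 50%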;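 also: plate controls were induced DMSO wells for no effect and uninduced yeast grown without galactose for full effect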
NALP1 yeast inh: blocks the NALP1 inflammasome reconstituted in yeast. S. cerevisiae NALP1/ASC/caspase-1 growth, X-gal OD620, 72 h. inhibition, % at 10 µM. 0.61% of 280,000 active; in the data active = inhibition mostly above about 24%, no sharp cut-off; inactive = mostly below about 32%
tim10-1 inh: growth inhibitors of tim10-1 mutant yeast; 2.2% of 330,000 active; S. cerevisiae tim10-1 ts strain growth, BacTiter-Glo, 24 h; inhibition, % at 20 µM; AID 463190;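 active = inhibition of at least 40%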;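 also: mutant grown at 25 °C; 0% = DMSO wells with yeast and 100% = wells holding no yeast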
tim10-1 confirm: tim10-1 yeast growth inhibition, confirmed; 56% of 7,400 active; inhibition, % at 20 µM; shares compounds with tim10-1 inh; S. cerevisiae tim10-1 ts strain growth, BacTiter-Glo, 24 h;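 active = inhibition of yeast growth at or above a set limit in either of two repeat tests at 20 µM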;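 also: tim10-1 mutant grown at permissive 25 °C to find synthetic lethal compounds; 0% = DMSO yeast wells and 100% = medium wells without yeast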
The depositor's hits bear a star.

`Cc1onc(-c2ccccc2)c1C(=O)Nc1sc2c(c1C(N)=O)CCC2` gave TIM10 inh 12.9, tim23-1 inh 22.6, NLRP3 yeast inh -3.7, NALP1 yeast inh 15.2, tim10-1 inh 46.5* and tim10-1 confirm 27.5.
CCOC(=O)c1cnc2ccc(C)cc2c1Nc1ccc(N2CCOCC2)cc1 was read as TIM10 inh 15.4, tim23-1 inh -16.6, NLRP3 yeast inh 17.4, tim10-1 inh 41.3* and tim10-1 confirm 25.6.
Cc1cc(C(=O)NN=C2CCCCCC2)c(C)o1 was read as TIM10 inh 1.5, tim23-1 inh 12.7, NLRP3 yeast inh -3.5, tim10-1 inh 80.4* and tim10-1 confirm 4.6.
`Cc1oc2c(Cl)c(Cl)c(O)c(CN(C)C)c2c1C(=O)c1ccc(Cl)cc1` gave TIM10 inh 37.7, tim23-1 inh 45.2, NLRP3 yeast inh 18.2, NALP1 yeast inh -4.9, tim10-1 inh 48.7* and tim10-1 confirm 52.8*.
COC(=O)c1ccc(COc2ccccc2/C=C(\C#N)C(=O)Nc2c(C)cc(C)cc2C)cc1 was read as TIM10 inh 1.9, tim23-1 inh 30.1, NLRP3 yeast inh 8.8, NALP1 yeast inh 30.2, tim10-1 inh 47.2* and tim10-1 confirm 13.4.
COc1ccc(C(=O)N2CCCC(CO)(Cc3ccccc3C)C2)o1 (stereo unspecified) was read as TIM10 inh 8.7, tim23-1 inh 19.3, NLRP3 yeast inh 4.5, NALP1 yeast inh 15.1, tim10-1 inh 47.8* and tim10-1 confirm 24.6.
For COc1ccc(N2C(=O)CC(Sc3nccc(C)n3)C2=O)cc1 (stereo unspecified) the results were TIM10 inh 9.1, tim23-1 inh 20.2, NLRP3 yeast inh 8.1, NALP1 yeast inh -1.9 and tim10-1 inh 14.4.
`Cc1ccc(Cl)c2c(N=Nc3ccccc3)c(O)[nH]c12` gave TIM10 inh 0.7, tim23-1 inh 1.0, NLRP3 yeast inh 30.1, NALP1 yeast inh -2.3 and tim10-1 inh -2.1.
O=C(c1ccc(Cl)cc1)[C@@H]1[C@@H]2C(=O)N(c3ccccc3)C(=O)[C@@H]2C2c3ccccc3C=NN21 (stereo partly specified) was read as TIM10 inh 15.3, tim23-1 inh 40.8, NLRP3 yeast inh -7.1, NALP1 yeast inh 33.8, tim10-1 inh 40.1* and tim10-1 confirm 23.0.
`Cc1cc(C(=O)Cn2nc(C(=O)O)c3ccccc3c2=O)c(C)n1-c1ccccc1` gave TIM10 inh 18.7, tim23-1 inh 30.3, NLRP3 yeast inh 9.9, NALP1 yeast inh 31.8, tim10-1 inh 42.5* and tim10-1 confirm 17.8.
`COCCNC(=S)N/N=C(\C)c1cc2ccccc2o1` gave TIM10 inh 35.5, tim23-1 inh 35.6, NLRP3 yeast inh 13.8, NALP1 yeast inh 16.6, tim10-1 inh 41.5* and tim10-1 confirm 15.5.
For CCOC(=O)Nc1ccc2nc(Sc3ccc(Cl)cc3)sc2c1 the results were TIM10 inh 20.4, tim23-1 inh 26.6, NLRP3 yeast inh 17.5, NALP1 yeast inh 19.9, tim10-1 inh 42.1* and tim10-1 confirm 33.5*.
Screening Cn1c(-c2sccc2OCc2ccccc2)n[nH]c1=S returned TIM10 inh 9.1, tim23-1 inh 10.2, NLRP3 yeast inh 23.5, NALP1 yeast inh -17.4, tim10-1 inh 50.0* and tim10-1 confirm 16.1.
`O=C(O)CN1CCN(Cc2ccc(F)cc2)C1=O` gave TIM10 inh -0.4, tim23-1 inh 5.2, NLRP3 yeast inh 4.5, NALP1 yeast inh 3.6 and tim10-1 inh -2.2.
`O=C(C1COc2ccccc2O1)N1CCN(c2nc3c(F)cc(F)cc3s2)CC1` (stereo unspecified) gave TIM10 inh 15.9, tim23-1 inh 43.7, NLRP3 yeast inh 24.5, tim10-1 inh 40.4* and tim10-1 confirm 23.4.
CC(Oc1ccccc1)C(=O)N1CCC2(CC1)Oc1ccc(Cl)cc1C(=O)C21CC(c2ccccc2)=NO1 (stereo unspecified) was read as TIM10 inh 21.5, tim23-1 inh 30.3, NLRP3 yeast inh 18.4 and tim10-1 inh 30.3.
Screening COc1ccc(Cl)cc1Nc1nc(NCCO)nc(N2CCCC2)n1 returned TIM10 inh 31.5, tim23-1 inh 4.5, NLRP3 yeast inh 23.4, NALP1 yeast inh 28.6 and tim10-1 inh 27.9.
COc1cccc(OC)c1C(=O)NC(=S)NCc1cccnc1 was read as TIM10 inh -16.7, tim23-1 inh -8.6, NLRP3 yeast inh -1.7, NALP1 yeast inh 9.9 and tim10-1 inh -16.5.
For CC(O/N=C\c1ccccc1O)C(=O)Nc1ccccc1C(=O)N1CCOCC1 (stereo unspecified) the results were TIM10 inh 1.2, tim23-1 inh 11.7, NLRP3 yeast inh 17.2, NALP1 yeast inh -6.9 and tim10-1 inh 8.6.
`Cc1cc(/C=C\c2ccc3cc(N(C)C)ccc3[n+]2C)c(C)n1-c1ccccc1` gave TIM10 inh 28.6, tim23-1 inh 31.7, NLRP3 yeast inh 35.5, tim10-1 inh 70.4* and tim10-1 confirm 50.5*.
For COc1ccc(OC)c2sc(N3CCCCC3)nc12 the results were TIM10 inh 21.4, tim23-1 inh 26.3, NLRP3 yeast inh 23.5, NALP1 yeast inh -6.4, tim10-1 inh 43.0* and tim10-1 confirm 24.6.
For CCn1c(C(=O)O)c(CC(=O)N(C)c2ccc(OC)cc2OC)c2ccccc21 the results were TIM10 inh 8.6, tim23-1 inh 8.1, NLRP3 yeast inh 1.7, NALP1 yeast inh -0.3 and tim10-1 inh -0.6.
`O=S(=O)(Nc1ccccc1)c1ccc(-c2cnc(C3CC3)o2)cc1` gave TIM10 inh 2.7, tim23-1 inh 33.7, NLRP3 yeast inh 1.9, NALP1 yeast inh 21.0, tim10-1 inh 45.5* and tim10-1 confirm -38.3.
`COC(=O)[C@@]1(C)[C@H]2C(=O)N(Cc3ccccc3)C(=O)[C@H]2[C@H]2CN=C(SCC(=O)c3ccccc3)N21` gave TIM10 inh 2.9, tim23-1 inh 38.2 and tim10-1 inh 11.9.
`Cc1ccc(S(=O)(=O)N2CCN(C(=O)CC(C)n3nc(C)c(Cl)c3C)CC2)cc1` (stereo unspecified) gave TIM10 inh -7.7, tim23-1 inh 10.8, NLRP3 yeast inh 15.2, NALP1 yeast inh 12.8 and tim10-1 inh 20.7.
Screening O=S(=O)(c1ccc(NC(=S)N/N=C/c2ccc(Oc3ccccc3)cc2)cc1)N1CCOCC1 returned TIM10 inh -9.3, tim23-1 inh -1.5, NLRP3 yeast inh 2.8, NALP1 yeast inh -29.6 and tim10-1 inh 4.4.
`CC(=O)N1CCN(S(=O)(=O)c2cccc(C(=O)NNC(=O)Cn3nc(C)cc3C)c2)CC1` gave TIM10 inh 4.5, tim23-1 inh -11.1, NLRP3 yeast inh 4.8 and tim10-1 inh -4.5.
For CC(=O)Nc1ccc(S(=O)(=O)NCCOc2ccc(Cl)cc2C)cc1 the results were TIM10 inh 13.4, tim23-1 inh 14.9, NLRP3 yeast inh 1.6, NALP1 yeast inh 5.3 and tim10-1 inh 6.7.
For O=C(O)CNC(=S)N(Cc1ccccc1)Cc1cccs1 the results were TIM10 inh -9.4, tim23-1 inh 10.8, NLRP3 yeast inh 2.5, NALP1 yeast inh 11.7 and tim10-1 inh 1.9.

Source: PubChem BioAssay (Sanford-Burnham Center for Chemical Genomics)
